Screening data from PubChem BioAssay.
Most compounds without a hit are left out; they make up all but 2.4% or so of the library.
TDP1 inh: inhibitors of human tyrosyl-DNA phosphodiesterase TDP1. Q9NUW8. recombinant TDP1, AlphaScreen DNA substrate cleavage. Potency, µM (top dose mostly 130 µM), for inactives: at the highest dose activity change, negative = inhibition, usual class: inhibitors. 0.28% of 350,000 active. AID 485290; note: % is set by controls: 0 for no effect and ±100 for the full control effect; nearly all actives have a fitted effect of over 40% in size
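Steps: enzyme plus compound, 15 min RT; add biotin/phosphotyrosine-FITC oligonucleotide (15 nM final), react 5 min; add donor/acceptor beads (10 ug/ml final), 10 min; read AlphaScreen. Tdp1 at 1 nM final.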
FEN1 inhibitor: blocks human flap endonuclease 1; P39748; Recombinant FEN1 flap cleavage, fluorescence, 15 min; Potency, µM (highest dose often 114 µM), without a hit: top-dose activity change, negative = inhibition, most hits filed as inhibitors; 0.35% of 390,000 active; note: % is set by controls: 0 for no effect and ±100 for the full control effect; nearly all actives have a fitted effect of over 65% in size
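Enzyme 10 nM, 15 min RT preincubation with compound; start with substrate 50 nM final; reads at 0 and 15 min; qHTS titration, four-parameter Hill fit.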
Pol eta inh: blocks human DNA polymerase eta activity; Q9Y253; recombinant Pol eta, fluorescent DNA replication assay; Potency, µM (top dose mostly 114 µM), for inactives: at the highest dose activity change, negative = inhibition, usual class: inhibitors; 1.2% of 390,000 active; AID 588591; note: % is set by controls: 0 for no effect and ±100 for the full control effect
Target sequence (Q9Y253 whole entry, looked up): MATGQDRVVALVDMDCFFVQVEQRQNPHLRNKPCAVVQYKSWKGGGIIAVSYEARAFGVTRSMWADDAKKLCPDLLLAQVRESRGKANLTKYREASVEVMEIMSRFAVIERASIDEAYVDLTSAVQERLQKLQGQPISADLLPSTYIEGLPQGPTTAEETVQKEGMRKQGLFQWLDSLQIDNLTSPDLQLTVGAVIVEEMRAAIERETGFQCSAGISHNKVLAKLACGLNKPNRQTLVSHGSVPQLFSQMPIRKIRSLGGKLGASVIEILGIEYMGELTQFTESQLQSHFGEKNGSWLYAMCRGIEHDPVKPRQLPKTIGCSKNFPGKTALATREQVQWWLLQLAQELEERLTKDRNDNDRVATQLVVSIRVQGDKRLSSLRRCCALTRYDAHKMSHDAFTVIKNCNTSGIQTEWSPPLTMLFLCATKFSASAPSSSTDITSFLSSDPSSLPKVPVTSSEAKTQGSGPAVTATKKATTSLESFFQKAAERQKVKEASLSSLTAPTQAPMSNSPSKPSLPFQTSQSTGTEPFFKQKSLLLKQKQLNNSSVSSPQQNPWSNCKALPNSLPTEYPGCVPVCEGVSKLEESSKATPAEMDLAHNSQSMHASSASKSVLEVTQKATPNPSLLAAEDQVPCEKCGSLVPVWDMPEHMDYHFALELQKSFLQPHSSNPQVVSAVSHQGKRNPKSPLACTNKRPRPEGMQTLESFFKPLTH
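Pol eta (10 nM) was preincubated with compounds for 15 min at room temperature, after which fluorescent replication substrate (50 nM final) was added to start the reaction. Fluorescence was read kinetically at 0 and 10 min.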
POLB inh: inhibitors of human DNA polymerase beta; P06746; Pol beta primer extension/strand displacement, fluorescence kinetic; Potency, µM (doses to about 114 µM), for inactives: at the top dose activity change, negative = inhibition, most hits filed as inhibitors; 1.3% of 340,000 active; note: % is set by controls: 0 for no effect and ±100 for the full control effect
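Pol beta (10 nM) was preincubated with compound for 15 min at room temperature. The reaction was then started with 50 nM substrate and read immediately and after a further 10 min at room temperature.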
Pol kappa inh: inhibitors of human DNA polymerase kappa; Potency, µM (top dose mostly 107 µM), for inactives: at the highest dose activity, negative = inhibition, actives largely listed as inhibitors; purified Pol kappa, fluorescent DNA synthesis assay, 10 min; 0.53% of 400,000 active; Q9UBT6; note: % is set by controls: 0 for no effect and ±100 for the full control effect
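Activity was followed as the change in fluorescence between reads at 0 and 10 min after starting the reaction with 50 nM substrate. Beforehand, 10 nM polymerase had been preincubated with compound for 15 min at room temperature.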
POLI inh: blocks human DNA polymerase iota activity; Potency, µM (highest dose often 115 µM), for the others: at the highest dose activity, negative = inhibition, usual class: inhibitors; 1% of 390,000 active; AID 588590; Pol iota fluorescent replication assay, 10 min
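Fluorescent replication assay read twice, at 0 min and 10 min after adding 50 nM (final) substrate. Enzyme (10 nM) and compounds were first incubated 15 min at room temperature; enzyme-free buffer wells were negative controls.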
An asterisk follows results filed as active; i = inactive; ? = inconclusive; . = no result shown; ! = a repeat was not active; [ ] = remark or other dose. Calls come from the whole dose curve; as a rule, active = well fitted curve in the direction sought with a large enough effect; inconclusive = small, poorly fitted or top-dose-only effect, or another doubt; inactive = no such curve, though single readings can be large; an effect the other way counts as inactive or inconclusive. Potency is the fitted concentration of half-maximal effect.

SMILES	TDP1 inh	FEN1 inhibitor	Pol eta inh	POLB inh	Pol kappa inh	POLI inh
Oc1ccc(COc2ccccc2Cl)c2cccnc12	3%	.	.	.	.	.
CCc1ccc(CNC(=O)c2sc3ncnc(N(C)C4CCCCC4)c3c2C)cc1	2%	9%	-18%	-7%	-8%[60.1 µM]	19%
Cc1cc(C)nc(N/N=C/c2ccccc2OCc2ccccc2)n1	5%	-13%	-22%	-7%	-7%	123%
COc1ccc2cc3cc(C(=O)Nc4cc(OC)c(OC)c(OC)c4)oc3nc2c1	-10%	-2%	-13%	-15%	-7%	i
O=C(/C=C/c1ccco1)N(Cc1ccc(Cl)cc1)C1CCS(=O)(=O)C1 (configuration not stated)	-1%	-2%	?	2%	?	40µM*
O=C(NC(=S)Nc1ccc(NC(=O)c2cccs2)cc1)c1ccco1	3%	-3%	-17%	-1%	-21%	-3%
CCCCCC#CCC#CCC#CCC#CCCCC(=O)O	-4%	.	.	1.1µM*	10µM*!	.
CCOCCCNC(=O)c1ccc(CS(=O)(=O)Cc2ccccc2F)o1	7%	-2%	?	2%	89µM*	-19%[58.9 µM]
COc1cc2c(NC3CCN(C(C)C)CC3)nc(N3CCCN(C)CC3)nc2cc1OCCOCCN(C)C	.	40µM*	.	.	-25%	?
CSCCC(NC(=O)c1ccccc1)C(=O)OCC(=O)NCc1ccco1 (configuration not stated)	.	-4%	?	.	-21%	71µM*
CC[n+]1ccc(C[n+]2ccccc2)c2ccccc21	22µM*	-8%	1%	18%	-11%	8%
COc1cccc(/C=N\NC(=O)c2ccc(Cn3cc(Br)c([N+](=O)[O-])n3)o2)c1O	0%	-13%	-11%	40µM*	-12%	-7%
CN(C)CCOc1nc(-c2ccccc2)nc2c1oc1ccccc12	3%	50µM*	?	45µM*	-21%	?
CN(C)S(=O)(=O)c1cccc(-c2nn(-c3ccccc3)cc2/C=C2\SC(=S)NC2=O)c1	5%	?	14µM*	20µM*	?	?
O=C(COC(=O)c1ccc(S(=O)(=O)NCc2ccco2)cc1)NCCC1=CCCCC1	-8%	-6%	?	45µM*	?	?
Cc1[nH][nH]c(=O)c1C(c1ccc(-c2ccc(Cl)c(Cl)c2)o1)c1c(C)[nH][nH]c1=O	13%	-22%	?	-13%	1%	3.5µM*
CC(C)c1cc2c(s1)c1cnn(Cc3ccccc3F)c(=O)c1n2C	-5%	.	.	.	.	.
CCOc1cc(/C=N/N=C(N)N)ccc1OCc1ccc(Cl)cc1	-3%	2%	-16%	79µM*	6%	13%
COc1cccc(-n2cc(C(=O)NCc3ccccc3OC)c3ccccc3c2=O)c1	4%	20%	-21%	-3%	-12%	19%
Cn1c(=O)n(-c2ccc3c(c2)OCO3)c2nc(-c3ccccc3)nc(C(N)=O)c21	-6%	-1%	?	6.3µM*	-26%	-7%
O=C(COc1ccc2oc(-c3ccccc3)cc(=O)c2c1)NCc1ccco1	50µM*	-8%	?	22µM*	-17%	?
CC1=C(C(=O)Nc2ccc(C)cc2C)C(c2ccccc2)n2ncc(C(=O)Nc3ccccc3)c2N1 (configuration not stated)	3%	-19%	-1%	11%	1%	38%
COCCn1c(=O)cnc2cnc(Nc3cccc(OC)c3)nc21	.	.	.	.	2%[60.1 µM]	.
O=C1C(=O)c2c(ccc3ccccc23)-c2ccccc21	.	-18%	7.9µM*	.	-1%	54%
COc1ccccc1-c1cncnc1NCc1cccnc1	25µM*	.	.	.	-2%[60.1 µM]	.
SMILES	TDP1 inh	FEN1 inhibitor	Pol eta inh	POLB inh	Pol kappa inh	POLI inh
CC1CCN(c2nc(-c3ccc(C(C)(C)C)cc3)nc3ccccc23)CC1	0%[12.3 µM]	-10%	-13%	11%	-22%	6%
Cc1cccc(Nc2sc(C(=O)c3cc4cc(Cl)ccc4o3)c(N)c2C#N)c1	3%	7%	?	10µM*	-10%	-4%
COC(=O)c1c(NC(=O)C2CC=CCC2C(=O)O)sc(C)c1C (configuration not stated)	7%	-8%	-9%	5%	5%	30%
COc1cc(OC)c(NC(=O)CCn2cnc3onc(-c4ccc(F)cc4)c3c2=O)cc1Cl	-1%	-16%	1%	1%	4%	-14%
O=C(COC(=O)c1ccc(NS(=O)(=O)c2cccs2)cc1)NCc1ccco1	.	45µM*	4µM*	?	32µM*	8.9µM*
COc1ccc(OC)c(C2=Nn3c(nnc3-c3ccccc3O)SC2)c1	10%	.	.	.	.	.
Cc1ccc(S(=O)(=O)Nc2ccc(NS(=O)(=O)c3ccc(C)cc3)c3ncccc23)cc1	21%	.	.	.	.	.
C=C/C(C)=C/[C@@]1(C)SC(=O)C(C)=C1O	?	.	14µM*	25µM*	.	?
Cc1cccc(N2C(=O)CSC2c2cccnc2)c1 (configuration not stated)	-4%	1%	0%	100µM*	-9%	1%
CCC(Sc1nnc2c(n1)[nH]c1ccccc12)C(=O)Nc1ccccc1OC (configuration not stated)	.	0%	-8%	?	2%	?
CCC(=O)Nc1cccc(C(=O)/C=C/c2cc(Br)ccc2OC)c1	7%	-20%	?	3%	-8%	56µM*
CCCCCCCCCC[n+]1cc(Br)cc(Br)c1	.	-11%	.	.	-6%	21%
Cn1c(=O)cc(SCC(=O)N2CCN(c3ccccc3F)CC2)c2ccc(Cl)cc21	0%	13%	3%	14%	5%	2%
O=C1C[C@H](c2ccc(O)cc2)Oc2cc(O[C@@H]3O[C@H](CO)[C@@H](O)[C@H](O)[C@H]3O)cc(O[C@@H]3O[C@H](CO)[C@@H](O)[C@H](O)[C@H]3O)c21	0%	-9%	-6%	.	-1%	-4%
COC1=C(NCc2ccc3c(c2)OCO3)C(=O)C(OC)=C(NCc2ccc3c(c2)OCO3)C1=O	.	-2%	-10%	.	-7%	14%
CCn1c(SCC(=O)Nc2ccc3c(c2)c2ccccc2n3CC)nnc1-c1ccco1	8%	50µM*	25µM*	2%	35µM*	?
CC(=O)c1ccc(NC(=O)CC2Sc3ccccc3NC2=O)cc1 (configuration not stated)	.	-5%	-13%	19%	-4%	29%
COc1ccc(-n2c(-c3ccc(Cl)cc3)c[n+]3c2CCc2ccccc2-3)cc1	2%	-6%	-18%	0%	-4%	33%
